# Results published in PubChem BioAssay.
# “And” between values parts separate entries of the source, which are not always exact repeats. Equal entries are not always repeated. The source made the active and inactive calls. Unless noted, how the calls were made is not given here.
# How the values were obtained:
# [1] = circadian clock period modulators, cell-based, LOPAC library, luminescence reporter (AID 2774); details: circadian reporter cells, at 7 µM, actives lie on both sides;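 further: values are relative to mean of DMSO wells on each plate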
# [2] = system: Hepatitis C virus NS3 helicase; assay: HCV NS3 helicase inhibitors, primary screen, biochemical, fluorescence polarization, LOPAC1280 library (AID 687035; in the data active means inhibition above about 37%); details: Purified HCV NS3 helicase, Cy5-dT15 ssDNA binding fluorescence polarization; stronger effect = higher value; concentration not given here
# [3] = Cy5 fluorescence quenching or enhancement artefacts, artefact control for HCV NS3 helicase inhibitor project, biochemical, LOPAC1280 (AID 687037); details: Cy5-DNA-NS3h complex fluorescence interference counterscreen
# [4] = kinase inhibitors against Plasmodium liver-stage infection, cell-based, known kinase inhibitor set, luminescence, hepatoma host viability (AID 624392); details: Plasmodium liver stage in hepatoma cells, luciferase luminescence, concentration not given here; liver cell % of control: measured here: host liver cell viability; parasite % of control: stronger effect = lower value;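 further: infected cells incubated roughly two days before readout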
# [5] = phospholipid biosynthesis inhibitors in animal cells, primary screen, cell-based, LOPAC library, screen 4 (AID 1347384); details: phospholipid biosynthesis inhibition screen, at 10 µM
# [6] = LFS_MB_1R medulloblastoma cell growth inhibition, synergistic combos for chromothripsis tumors, cisplatin or BGB combos (AID 1671452; in the data active means inhibition above about 80%;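 further: cells exposed for 96 hours before readout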); details: LFS_MB_1R medulloblastoma cells, stronger effect = higher value
# [7] = CRL2098 osteosarcoma cell growth inhibition, synergistic combos for chromothripsis tumors, BGB or cisplatin IC20 combos (AID 1671454; in the data active means inhibition above about 80%;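 further: cells exposed for 96 h before readout; 0% = vehicle DMSO and 100% = killing by high DMSO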); details: CRL2098 osteosarcoma cells, drug combinations, stronger effect = higher value
# [8] = HD-MB03 medulloblastoma cell growth inhibition, synergistic combos for chromothripsis tumors, BGB or cisplatin IC20 combos (AID 1671455; in the data active means inhibition above about 83%;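 further: 0% = vehicle DMSO and 100% = high DMSO as cytotoxic control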); details: HD-MB03 medulloblastoma cells, stronger effect = higher value
# [9] = UWB1.289 ovarian carcinoma cell growth inhibition, synergistic combos for chromothripsis tumors, BGB or cisplatin combos (AID 1671456; in the data active means inhibition above about 80%;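 further: cells exposed to compound for four days; 0% = vehicle DMSO and 100% = killing by high DMSO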); details: UWB1.289 ovarian carcinoma cells, stronger effect = higher value
# [10] = LFS_MB_2R medulloblastoma cell growth inhibition, synergistic combos for chromothripsis tumors, cisplatin combos (AID 1671457; in the data active means inhibition above about 80%;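 further: cells exposed to compound for four days before readout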); details: LFS_MB_2R medulloblastoma cells, stronger effect = higher value
# [11] = MDA-MB-436 breast carcinoma cell growth inhibition, synergistic combos for chromothripsis tumors, BGB or cisplatin combos (AID 1671458); details: MDA-MB-436 breast carcinoma growth inhibition, drug combinations, stronger effect = higher value;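 further: cells exposed for 96 hours; 0% = vehicle DMSO and 100% = killing by high DMSO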
# [12] = UWB1.289_BRCA1 ovarian cancer growth, cell-based, BGB or cisplatin combinations (AID 1671459; in the data active means inhibition above about 80%); details: UWB1.289 BRCA1 ovarian carcinoma, drug combinations, stronger effect = higher value
# [13] = human astrocyte viability loss, single and combined drugs, cytotoxicity control for chromothriptic childhood tumor combination screen, cell-based, BGB or cisplatin IC20 combos (AID 1671460; in the data active means inhibition above about 80%;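 further: cells exposed to compounds for 96 hours before viability readout; 0% = vehicle and 100% = killing control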); details: Human astrocytes, drug combinations, stronger effect = higher value
# [14] = growth inhibition of BT084 medulloblastoma cells, cell-based, ICGC_MB145, cisplatin and BGB IC40 combos (AID 1671461; in the data active means inhibition above about 80%;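 further: cells exposed to drugs for 96 hours; 0% = vehicle DMSO and 100% = high DMSO full killing control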); details: drug combinations, stronger effect = higher value
# [15] = growth inhibition of RCMB18 medulloblastoma cells, cell-based, cisplatin and BGB IC40 combos (AID 1671462; in the data active means inhibition above about 80%;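 further: cells exposed to compound for four days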); details: stronger effect = higher value
# [16] = growth inhibition of CRL1545 osteosarcoma cells, cell-based, cisplatin and BGB IC20 combos (AID 1671464; in the data active means inhibition above about 80%;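 further: cells exposed to compound for 96 hours before readout; 0% = vehicle DMSO and 100% = high DMSO killing control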); details: stronger effect = higher value
# [17] = measured here: combination with cisplatin, at 0.5 µM
# [18] = measured here: combination with cisplatin, at 5 µM
compound,measurement,setting,value
N#C/C(=C\c1ccc(O)c(O)c1)C(=O)NCCCc1ccccc1,period change,[1],0.005 h (inactive)
same,inhibition,[2],-2% (inactive)
same,fluorescence ratio (interference),[3],1 (inactive)
FC(F)(F)c1cc(CO[C@H]2CCCN[C@H]2c2ccccc2)cc(C(F)(F)F)c1,period change,[1],0 h (inactive)
N#C/C(=C\c1ccc(O)c(O)c1)C(=O)Nc1ccccc1,period change,[1],0.11 h (inactive)
same,inhibition,[2],-2% (inactive)
same,fluorescence ratio (interference),[3],0.9 (inactive)
Cc1cccc(C)c1NC(=O)C[N+](C)(C)C,period change,[1],0.05 h (inactive)
Cc1nc2sccn2c(=O)c1CCN1CCC(=C(c2ccccc2)c2ccc(F)cc2)CC1,period change,[1],-0.05 h (inactive)
same,inhibition,[2],-1% (inactive)
same,fluorescence ratio (interference),[3],1 (inactive)
COc1ccc2[nH]c(I)c(CCNC(C)=O)c2c1,period change,[1],-0.075 h (inactive)
COC(=O)c1c(-c2cc(OC)c(OC)c(OC)c2)c2ccnc(OCc3ncccn3)c2c(=O)n1Cc1ccnc(C)c1,period change,[1],0.03 h (inactive)
COc1ccc(OC)c2c(=S)c3ccccc3[nH]c12,liver cell % of control,[4],97.2%
same,parasite % of control,[4],125% (inactive)
CN(C)C(=O)n1nnnc1Cc1ccc(-c2ccccc2)cc1,inhibition,[2],-2% (inactive)
same,fluorescence ratio (interference),[3],1 (inactive)
CCOC(=O)C12CC1/C(=N\O)c1ccccc1O2 (configuration not stated),inhibition,[2],0% (inactive)
same,fluorescence ratio (interference),[3],1 (inactive)
CS(=O)(=O)c1cccc(CNc2nc(Nc3ccc4c(c3)CCC(=O)N4)ncc2C(F)(F)F)c1,outcome,[5],inactive
COc1cc2nc(N3CCCN(C)CC3)nc(NC3CCN(Cc4ccccc4)CC3)c2cc1OC,inhibition,[2],3% (inactive)
same,fluorescence ratio (interference),[3],1 (inactive)
same,outcome,[5],inactive
NC(=O)c1ccc(N(C(N)=O)c2c(F)cccc2F)nc1-c1ccc(F)cc1F,liver cell % of control,[4],98.2% and 93.2% and 92%
same,parasite % of control,[4],55.7% (inactive) and 44.1% (inactive) and 51.8% (inactive)
CC(=O)Nc1nc(C)c(-c2ccc(Cl)c(S(=O)(=O)NCCO)c2)s1,inhibition,[6]; at 0.5 µM,1.54% (inactive)
same,inhibition,"[6]; measured here: combination with BGB IC40, at 0.05 µM",-12.3%
same,inhibition,[6]; [17],15.7%
same,inhibition,[6]; [18],14.2%
same,inhibition,[7]; at 0.5 µM,17% (inactive)
same,inhibition,"[7]; measured here: combination with BGB at IC20, at 0.5 µM",5.45%
same,inhibition,"[7]; measured here: combination with cisplatin at IC20, at 0.5 µM",52.4%
same,inhibition,[8]; at 0.5 µM,14.3% (inactive)
same,inhibition,"[8]; measured here: combo with BGB at IC20, at 0.5 µM",17.8%
same,inhibition,"[8]; measured here: combo with cisplatin at IC20, at 0.5 µM",10.3%
same,inhibition,[9]; at 0.5 µM,10.9% (inactive)
same,inhibition,"[9]; measured here: inhibition with BGB combination, at 0.05 µM",10.4%
same,inhibition,"[9]; measured here: inhibition with cisplatin combination, at 0.05 µM",1.8%
same,inhibition,[10]; at 0.5 µM,9.32% (inactive)
same,inhibition,[10]; [17],10.4%
same,inhibition,[10]; [18],43.2%
same,inhibition,[11]; at 0.5 µM,1.41% (inactive)
same,inhibition,"[11]; measured here: BGB combination, at 0.5 µM",-2.21%
same,inhibition,"[11]; measured here: BGB combination, at 5 µM",-3.92%
same,inhibition,"[11]; measured here: cisplatin combination, at 0.5 µM",-6.73%
same,inhibition,"[11]; measured here: cisplatin combination, at 5 µM",-16.3%
same,inhibition,"[12]; BGB combination, concentration series, at 5 µM",22.7%
same,inhibition,[12]; at 0.5 µM,6.36% (inactive)
same,inhibition,"[12]; cisplatin combination, concentration series, at 5 µM",12.2%
same,inhibition,[13]; at 0.5 µM,23.1% (inactive)
same,inhibition,"[13]; measured here: combo with BGB IC20, at 0.5 µM",23.7%
same,inhibition,"[13]; measured here: combo with cisplatin IC20, at 0.5 µM",25.1%
same,inhibition,[14]; at 0.5 µM,10.3% (inactive)
same,inhibition,"[14]; cisplatin combination, at 0.5 µM",14.9%
same,inhibition,"[14]; cisplatin combination, at 5 µM",-88.1%
same,inhibition,"[14]; measured here: BGB IC40 combination 0.05 uM, at 0.05 µM",3%
same,inhibition,"[14]; single agent, at 5 µM",29.8%
same,inhibition,[15]; at 0.5 µM,9.76% (inactive)
same,inhibition,"[15]; cisplatin combo, at 5 µM",16.5%
same,inhibition,"[15]; measured here: BGB IC40 combination, at 0.05 µM",-25%
same,inhibition,[15]; [17],0.78%
same,inhibition,"[15]; single agent, at 5 µM",15.1%
same,inhibition,[16]; at 0.5 µM,-8.22% (inactive)
same,inhibition,"[16]; measured here: with BGB IC20 combination, at 0.5 µM",-13.7%
same,inhibition,"[16]; measured here: with cisplatin IC20 combination, at 0.5 µM",-7.2%
same,inhibition,"[16]; single agent, at 0.05 µM",-0.058%
same,inhibition,"[16]; single agent, at 5 µM",1.73%
